Compound activity deposited in PubChem by National Center for Advancing Translational Sciences (NCATS).
IL1B secr inh: inflammasome signaling inhibition, IL-1 beta readout; THP-1 LPS/ATP IL-1B secretion, AlphaLISA, 16 h; active compounds read low; activity change, % at 57.5 µM; 360,000 tested, 4.7% active; AID 743279; in the data active = activity change below about -50%; inconclusive = mostly about -30% to -49%; note: % is set by controls: 0 for no effect and ±100 for the full control effect
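Secreted IL-1B measured by AlphaLISA bead assay after 16 h compound exposure of THP-1 cells; compounds (final up to 57.5 uM) added 1 h before LPS (250 ng/mL) and ATP (1.25 mM) stimulation; lower signal means less secretion.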
TGFb SMAD3 inh: blocks TGF-b signaling | Potency, µM (titrated, usually from 46.1 µM), inactives show at the top dose activity, negative = inhibition, usual class: inhibitors | AID 588855 | 410,000 tested, 1.2% active | HepG2 CAGA-GFP TGF-b/SMAD3 reporter, GFP fluorescence, 18 h; TGF-beta stimulated, 500 pg/mL final; note: potency is the fitted concentration of half-maximal effect; % is set by controls: 0 for no effect and ±100 for the full control effect; nearly all actives have a fitted effect of over 65% in size
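GFP signal (ex488/em500-530) from TGF-beta-stimulated HEPG2 CAGA-GFP cells, 500 pg/mL final, 18 h at 37 degrees C in DMEM plus 1% FBS, normalized to unstimulated and DMSO-stimulated controls.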
HepG2 tox: counter-screen for TGF-b inhibitors: cytotoxicity in HepG2 cells | HepG2 CAGA-GFP viability, ATP luminescence, 18 h | Potency, µM (titrated, usually from 46.1 µM), inactives show at the top dose activity change, negative = cytotoxicity, actives largely listed as cytotoxic | 410,000 tested, 0.76% active; note: potency is the fitted concentration of half-maximal effect
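CellTiter-Glo luminescence gave cytotoxicity after 18 hours at 37 degrees C. The cells were HepG2 CAGA-GFP in 1% FBS DMEM, stimulated with 500 pg/mL TGF-beta after compound addition. %Activity was normalised to no-cell wells (complete cell-killing) and DMSO (no toxicity), and curves were fitted and classified.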
TDP1 cell noCPT: qHTS for Inhibitors of human tyrosyl-DNA phosphodiesterase 1 (TDP1): qHTS in cells in absence of CPT | Potency, µM (top dose mostly 46.2 µM), inactives show at the highest dose activity change, negative = growth inhibition, hits mostly inhibitors | DT40 Tdp1-/- hTDP1 cells, no CPT, ATP luminescence, 48 h | 420,000 tested, 15% active; note: potency is the fitted concentration of half-maximal effect; % is set by controls: 0 for no effect and ±100 for the full control effect; nearly all actives have a fitted effect of over 55% in size
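Cells were dispensed at 400 per well, compounds added by pin tool, plates incubated ≥48 hr at 37 °C, then CellTiter-Glo added for 30 min at room temperature before luminescence reading. Line: DT40 Tdp1-/- complemented with hTDP1; camptothecin omitted.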
TDP1 block: inhibitors of human tyrosyl-DNA phosphodiesterase TDP1 | 350,000 tested, 0.28% active | Potency, µM (top dose mostly 130 µM), inactives show at the top dose activity change, negative = inhibition, hits mostly inhibitors | recombinant TDP1, AlphaScreen DNA substrate cleavage | AID 485290; note: potency is the fitted concentration of half-maximal effect; % is set by controls: 0 for no effect and ±100 for the full control effect; nearly all actives have a fitted effect of over 40% in size
Target sequence (Q9NUW8 whole entry, looked up): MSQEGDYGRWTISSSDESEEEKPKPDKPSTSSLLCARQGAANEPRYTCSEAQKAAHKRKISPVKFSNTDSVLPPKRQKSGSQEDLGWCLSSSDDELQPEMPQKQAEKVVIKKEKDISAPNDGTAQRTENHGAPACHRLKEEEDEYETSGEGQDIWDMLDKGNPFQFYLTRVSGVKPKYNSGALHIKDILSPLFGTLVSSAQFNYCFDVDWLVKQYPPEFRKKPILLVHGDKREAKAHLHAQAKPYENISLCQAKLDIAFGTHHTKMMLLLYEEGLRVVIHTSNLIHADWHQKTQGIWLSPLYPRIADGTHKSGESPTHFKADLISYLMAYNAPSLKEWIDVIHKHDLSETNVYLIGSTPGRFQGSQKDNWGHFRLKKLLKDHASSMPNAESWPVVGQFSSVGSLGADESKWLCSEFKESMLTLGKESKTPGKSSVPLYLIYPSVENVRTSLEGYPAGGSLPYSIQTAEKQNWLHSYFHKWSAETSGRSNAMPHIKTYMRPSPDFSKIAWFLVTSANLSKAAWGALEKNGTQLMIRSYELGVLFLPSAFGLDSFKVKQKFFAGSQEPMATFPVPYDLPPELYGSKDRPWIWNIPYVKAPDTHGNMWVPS
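AlphaScreen read-out: signal falls as enzyme removes the 3' tyrosine-FITC from a 5'-biotinylated DNA oligo (15 nM, 5 min, RT). Enzyme was E. coli-made recombinant Tdp1 at 1 nM, exposed to compound for 15 min beforehand; beads 10 ug/ml, 10 min.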
DT40 TDP1 CPT: growth inhibition of DT40 Tdp1-/-;hTDP1 cells with camptothecin (screen for TDP1 inhibitors). chicken DT40 Tdp1-/-;hTDP1 cells + 20 nM CPT, ATP luminescence, 48 h. Potency, µM (series often up to 46.2 µM), for the others: top-dose activity change, negative = growth inhibition, actives largely listed as inhibitors. 420,000 tested, 12% active; note: potency is the fitted concentration of half-maximal effect; % is set by controls: 0 for no effect and ±100 for the full control effect; nearly all actives have a fitted effect of over 55% in size
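Chicken DT40 Tdp1-/- cells stably complemented with human TDP1 were seeded at 400 cells/well in medium containing 20 nM camptothecin, exposed to pin-transferred compounds, and grown at 37 °C for at least 48 hr. Viability was read as ATP luminescence.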
The depositor's hits bear a star; ? = inconclusive; . = no result shown; [ ] = dose if it differs, or a comment. Only some compounds are listed: those with a hit (about 19% of all), similar ones and a draw of the others. Unless noted, calls come from the whole dose curve; as a rule, active = well fitted curve in the direction sought with a large enough effect; inconclusive = small, poorly fitted or top-dose-only effect, or another doubt; inactive = no such curve, though single readings can be large; an effect the other way counts as inactive or inconclusive.

SMILES	IL1B secr inh	TGFb SMAD3 inh	HepG2 tox	TDP1 cell noCPT	TDP1 block	DT40 TDP1 CPT
CCN(CC)c1ccc(NC(=O)CN2CCN(S(=O)(=O)c3ccc(C(C)C)cc3)CC2)cc1	.	?	-15%	?	7%	?
Cc1cccc(-c2nc3ccccc3c(=O)[nH]2)c1	0	1%	6%	-23%	.	4%
Cc1ccc2nc(-c3cccc(NC(=O)CSc4ccc(Cl)cc4)c3)oc2c1	.	.	-8%	9.2µM*	5%	26µM*
Cc1cc(NC(=O)CSc2nc(C3CCCCC3)nc3ccccc23)no1	-29	17%	-5%	?	3%	?
CC(=O)c1ccc(Nc2nc(-c3sc(C)nc3C)cs2)cc1	1	-3%	-11%	1.8µM*	.	2.1µM*
C=CCN(c1ccccc1)S(=O)(=O)c1cccc(C(=O)Nc2cccc(C)n2)c1	-15	0%	-31%	23µM*	-5%	18µM*
CCn1c(=O)n(-c2ccc(F)c(Cl)c2)c(=O)c2c3c(sc21)CN(C(C)=O)CC3	.	?	-3%	-18%	1%	?
N#C/C(=C\C1CC=CCC1)c1nc2ccccc2[nH]1 (configuration not stated)	-52*	6%	-25%	?	7%	-13%
Oc1ccc(CNc2ccccc2)c2cccnc12	9	?	-52%	2.6µM*	9%	3.7µM*
COc1cc(NC(=O)CN2CCN(c3ccc(F)cc3)CC2)cc(OC)c1	.	-10%	0%	?	6%	-22%
CCOC(=O)C1CCC(CN(Cc2c(Cl)cccc2Cl)S(=O)(=O)c2ccc(Cl)cc2)CC1 (configuration not stated)	.	0%	-2%	21µM*	3%	?
Cn1c(=O)c(-c2cccs2)nc2cnc(Oc3ccccc3)nc21	.	.	.	-1%	.	-1%
C=CC(C)(C)c1c(O)c(CC=C(C)C)c(O)c2c(=O)c3ccc(O)c(O)c3oc12	83	11µM*	14µM*	18µM*	.	16µM*
CCc1ccc(N2CCn3c2nc2c3c(=O)n(C/C=C/c3ccccc3)c(=O)n2C)cc1	.	-11%	0%	1%	6%	-1%
COc1ccc(CNC(=O)c2ccc3nc(CCc4ccccc4)oc3c2)cc1OC	.	3%	-23%	16µM*	4%	18µM*
Cc1occc1C(=O)O/N=C(\N)c1ccccc1	.	0%	-116%	?	.	?
CCC(CC)=NNC(=O)c1ccccc1OCc1ccc(F)cc1	36	?	22%	-3%	-3%	3%
Cc1ccc2nc(-c3cccc(Br)c3)c(CC3CCCCC3)n2c1	-5	?	-49%	?	.	?
CCOC(=O)CCCCCC(=O)Nc1ccc2c(c1)CC(=O)N([C@H](C)CO)C[C@@H](C)[C@H](CN(C)Cc1ccc3c(c1)OCO3)O2	7	-9%	-3%	?	5%	?
Cc1ccccc1-c1nc(N(C)C)c2ccccc2n1	.	.	.	-18%	.	-26%
CN(C)S(=O)(=O)N1CCN(S(=O)(=O)c2ccc(F)cc2)CC1	-2	4%	-4%	-5%	1%	-14%
CC(=O)N/C(=C/c1ccccc1)c1ccncc1	.	-4%	-22%	11µM*	.	7.9µM*
CC(C)C[C@H]1CNC(=S)N1CC1CCN(CCCC2CCCCC2)CC1	-54*	?	-56%	?	.	18µM*
COc1cc(/C=C2\CCc3ccccc3C2=O)cc(OC)c1OC	-101*	?	19%	16µM*	8%	18µM*
CN1CCN(c2ncc3nc(CCc4ccccc4)c(=O)n(Cc4cccs4)c3n2)CC1	.	.	.	21µM*	.	?
SMILES	IL1B secr inh	TGFb SMAD3 inh	HepG2 tox	TDP1 cell noCPT	TDP1 block	DT40 TDP1 CPT
COc1cccc(-c2c(-c3cc(OC)cc(OC)c3)n(C)c3ccc(-c4ccc(OC)nc4)cc23)c1	14	8%	1%	16µM*	4%	18µM*
COc1ccc(C(c2nnnn2C2CCCC2)N2CCN(C(=O)c3ccco3)CC2)cc1OC (configuration not stated)	43	13%	7%	0%	.	2%
Oc1ccc(CCNc2c3ccccc3nc3ccccc23)cc1O	-99*	?	-20%	1.5µM*	.	1.2µM*
COc1ccc2nc(Nc3ccccc3)sc2c1	-67*	6%	4%	?	1%	-1%
COc1ccccc1NC(=O)c1ccc(S(=O)(=O)N(C)C)cc1	-8	4%	-10%	-16%	-2%	5%
O=C(Nc1nc2c(F)cccc2s1)C1CC1	22	10%	-4%	-12%	.	-6%
CN1CCN(c2ncnc3ccc(-c4ccc(C(=O)N(C)C)cc4)cc23)CC1	.	.	.	3%	.	6%
CCS(=O)(=O)CCSc1nc(-c2ccc(Br)cc2)cc(-c2ccccc2)c1C#N	.	-17%	-17%	-14%	0%[12.3 µM]	-15%
c1ccc(CCNc2nc(-c3ccccn3)cs2)cc1	0	-15%	-19%	7.3µM*	-2%	?
CCc1ccc2oc(-c3cccc(NC(=O)c4ccc(-c5cccc([N+](=O)[O-])c5)o4)c3)nc2c1	.	6%	-3%	.	3%	.
COc1ccccc1Cn1c(=O)c2ccccc2n2c(Sc3ncnc4sccc34)nnc12	-85*	2%	-4%	21µM*	2%	21µM*
CCOc1ccc(C(=O)Nc2cc(C)ccn2)cc1	-9	-19%	14µM*	23µM*	3%	7.3µM*
